BAZ2B inh: inhibitors of human BAZ2B bromodomain; Q9UIF8; AlphaScreen BAZ2B-H3K14Ac peptide displacement; Potency, µM (series often up to 114 µM), for the others: at the highest dose activity change, negative = inhibition, actives largely listed as inhibitors; hit rate 4.4% among 360,000; AID 504333; further: on the % scale 0 is the no-effect control and ±100 the full control effect; nearly all actives have a fitted effect of over 60% in size
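AlphaScreen displacement of biotin-H3(5-23)K14Ac peptide (50 nM final) from BAZ2B (50 nM final) in PBS pH 7.4, 0.01% Tween-20; complex preformed 30 min RT, then compounds (top 110 uM) 30 min RT, beads 20 min dark.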
PLK1 PBD block: PLK1 (human) polo-box domain binding inhibition; P53350; Plk1 PBD binding of FITC phosphopeptide, fluorescence polarization; Potency, µM, without a hit: max response, negative = inhibition, hits mostly inhibitors; hit rate 2.8% among 360,000; AID 720504; further: series mostly up to about 57 µM; on the % scale 0 is the no-effect control and ±100 the full control effect; nearly all actives have a fitted effect of over 65% in size
Target sequence (P53350 whole entry, looked up, the tested form may be a part): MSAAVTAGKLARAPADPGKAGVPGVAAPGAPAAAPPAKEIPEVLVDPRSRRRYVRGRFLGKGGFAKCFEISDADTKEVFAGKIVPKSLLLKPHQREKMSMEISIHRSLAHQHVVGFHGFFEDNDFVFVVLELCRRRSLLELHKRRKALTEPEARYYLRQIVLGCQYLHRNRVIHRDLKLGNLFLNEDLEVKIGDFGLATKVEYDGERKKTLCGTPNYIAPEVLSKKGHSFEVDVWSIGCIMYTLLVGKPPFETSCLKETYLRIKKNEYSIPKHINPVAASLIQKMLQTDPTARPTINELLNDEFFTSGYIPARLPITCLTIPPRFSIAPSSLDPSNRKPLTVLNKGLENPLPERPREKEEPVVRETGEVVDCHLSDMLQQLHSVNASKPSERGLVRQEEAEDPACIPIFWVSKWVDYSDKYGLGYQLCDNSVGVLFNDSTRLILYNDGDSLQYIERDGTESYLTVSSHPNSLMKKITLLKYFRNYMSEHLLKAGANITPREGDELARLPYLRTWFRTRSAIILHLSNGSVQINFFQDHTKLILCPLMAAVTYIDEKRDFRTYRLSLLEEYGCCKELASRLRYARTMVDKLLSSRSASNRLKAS
G9a inh: G9a (human) methyltransferase inhibition | hit rate 8.8% among 350,000 | Potency, µM (doses to about 102 µM), for inactives: at the top dose activity, negative = inhibition, most hits filed as inhibitors | Q96KQ7 | G9a H3K9 monomethylation, AlphaScreen, 2 h; further: on the % scale 0 is the no-effect control and ±100 the full control effect; nearly all actives have a fitted effect of over 75% in size
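Chemiluminescent proximity detection of H3K9 monomethylation, read after 10 min bead incubation in the dark. Reaction: 20 nM G9a, 500 nM biotin-H3K9 peptide, 20 uM SAM cofactor, 2 h, room temperature, following 15 min enzyme-compound preincubation.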
HP1b chromo inh: blocks HP1-beta chromodomain binding to methylated histone tails; Potency, µM (doses to about 114 µM), for the others: at the highest dose activity change, negative = inhibition, hits mostly inhibitors; P83916; AlphaScreen HP1-beta / biotin-H3K9me3 peptide binding; hit rate 0.56% among 390,000; further: nearly all actives have a fitted effect of over 70% in size
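HP1-beta protein (50 nM final) preincubated 30 min at room temperature with biotinylated H3(1-18)K9me3 peptide (50 nM) in PBS pH 7.4, 0.01% Tween-20, then compound added for 30 min. AlphaScreen streptavidin donor/nickel chelate acceptor beads (10 ug/mL final), 30 min dark, luminescence read.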
JMJD2A Tudor: JMJD2A Tudor domain (human) inhibition | O75164 | AlphaScreen JMJD2A-Tudor / H3K4me3 peptide binding | Potency, µM (highest dose often 114 µM), for inactives: at the highest dose activity change, negative = inhibition, usual class: inhibitors | hit rate 4.4% among 390,000 | AID 504339; further: on the % scale 0 is the no-effect control and ±100 the full control effect; nearly all actives have a fitted effect of over 50% in size
Sfp PPTase inh: Sfp phosphopantetheinyl transferase inhibition. hit rate 3.5% among 310,000. Biochemical Sfp PPTase activity, qHTS. Q9F4F7. Potency, µM, without a hit: largest response in the series, negative = inhibition, actives largely listed as inhibitors;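 further: the enzyme is Sfp with the accession as filed and its product quenches rhodamine fluorescence; 0% = enzyme reaction without inhibitor and -100% = no enzyme wells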
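Compounds were incubated with enzyme (final 15 nM) for 15 min at room temperature before substrate addition started the reaction. Fluorescence at 525 nm excitation, 598 nm emission was recorded immediately and after 30 minutes.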
* = called active by the depositor; ? = inconclusive; . = no result given; ! = repeats disagree; [ ] = dose if it differs, or a comment. Compounds with a hit are over-represented: about 12% of the library has one in this group of screens. The call rests on the fitted dose curve; in most records, active means well fitted curve in the direction sought with a large enough effect; inconclusive means small, poorly fitted or top-dose-only effect, or another doubt; inactive means no such curve, though single readings can be large; an effect the other way counts as inactive or inconclusive. Potency means the concentration at half of the fitted maximal effect.

SMILES	BAZ2B inh	PLK1 PBD block	G9a inh	HP1b chromo inh	JMJD2A Tudor	Sfp PPTase inh
O=[N+]([O-])c1ccc(-c2[se]c3ccccc3c2I)cc1	.	.	?	.	.	-21%
CC1CCC(NCCc2ccc3c(c2)OCO3)CC1 (stereo not given)	?	2%	?	?	3.2µM*	0%
Cc1cc(N(CCCl)CCCl)ccc1/C=N/N=C(\N)c1cnccn1	.	-5%	.	?	14µM*	.
Cn1c(O)c(/C=N/N2CCOCC2)c(=O)n(-c2ccccc2)c1=S	-17%	-4%	-39%	16%	-24%	-8%
COc1cc(CNCCc2c[nH]c3ccccc23)cc(OC)c1	50µM*	-11%	32µM*	?	3.5µM*	2%
CC(C)OC(=O)Nc1cccc(Cl)c1	.	.	.	.	.	-4%
O=C(OCC(=O)N1CCOCC1)c1ccc[nH]c1=O	.	-8%	20µM*	-4%	18µM*	2%
CCCCN(CC)c1c([N+](=O)[O-])cc(C(F)(F)F)cc1[N+](=O)[O-]	.	.	.	.	.	8%
Cc1ccccc1N1C(=O)NC(=O)/C(=C\c2cc(Br)c(N3CCOCC3)o2)C1=O	?	104%	?	?	-27%	-17%
CN(C)CC1CCCCC1OC(=O)Cc1ccc(Cl)c([N+](=O)[O-])c1 (stereo not given)	?	-19%	?	?	14µM*	-6%
C[n+]1c(-c2ccccc2)c2cc(N)ccc2c2ccc(N)cc21	40µM*	-22%	?	-21%	?	-6%
O=C(c1cccc(Cl)c1)C1CCCN(Cc2cccc3cnccc23)C1 (stereo not given)	?	?	?	?	45µM*	-1%
O=c1[nH]c(=O)n(CCC2=CCCCC2)c(O)c1/C=N/Nc1ccccc1	-24%	-13%	3.5µM*	51%	-31%	2%
CCn1c(=O)oc2cc(NC(=O)CCl)ccc21	-23%	-9%	?	25%	-14%[57.1 µM]	13%
CCCC1=Nc2cc(C(=O)NC3CCC(C)CC3)ccc2Sc2ccccc21 (stereo not given)	-10%	.	-7%[59 µM]	19%	-17%	.
CCCCCCNC(=O)N[C@H](Cc1ccc(O)cc1)C(=O)NCCC[C@H]1CN2C(=NC[C@H]2CCC)N1CC1CCC1	79µM*	.	0%[12.7 µM]	.	.	7.9µM*
CC1CCCC(C)N1C(=O)CSc1nnc(NC(=O)c2cccs2)s1 (stereo not given)	-6%	?	50µM*	38%	-5%[57.1 µM]	8%
Cc1c(NS(=O)(=O)c2ccccc2)ccc([N+](=O)[O-])c1Cl	.	-7%	.	9%[57 µM]	-18%	.
CCN(CC)c1ccc(CNCCc2ccc(F)cc2)cc1	45µM*	-12%	13µM*	-17%	?	2%
O=C(NCC1=C(c2ccc3ccccc3c2)C[C@@H]2CC[C@H]1N2Cc1ccco1)c1ccc([N+](=O)[O-])cc1	.	-13%	.	.	.	.
CC(CN)CC(=O)O (stereo not given)	.	.	2%[59 µM]	.	.	12%
CCCC1=Nc2cc(C(=O)NCCc3ccc(OC)cc3OC)ccc2Sc2ccccc21	79µM*	.	-46%[59 µM]	6%	-27%	.
CC(C)c1ccc(-n2c(O)c(/C=N/NC(=O)c3ccccc3O)c(=O)[nH]c2=S)cc1	50µM*	?	.	20%	79µM*	-30%
O=C1NC(=O)N(c2ccc(Br)cc2)C(=O)/C1=C/c1ccsc1	14%	4.7µM*	20µM*	27%	-22%	32µM*
O=C1c2ccccc2-c2cccc3cccc1c23	.	-30%	-35%[2.33 µM]	2%	56µM*	-12%
SMILES	BAZ2B inh	PLK1 PBD block	G9a inh	HP1b chromo inh	JMJD2A Tudor	Sfp PPTase inh
Cc1cccc(-n2c(/C=C/c3ccccc3O)nc3ccccc3c2=O)c1	-1%	.	-2%[59 µM]	39%	-11%	.
C/C=C1/C[C@@H](C)[C@](O)(CO)C(=O)OCC2=CCN3CC[C@@H](OC1=O)C23 (stereo not given in full)	.	.	.	.	.	1%
N[C@@H](Cn1ccc(=O)[nH]c1=O)C(=O)O	.	.	1.5µM*	.	.	.
Cc1ccc(C)c(NC(=O)c2cc[n+](C)cc2)c1	-25%	-2%	32µM*	32%	-27%	2%
O=C(N/N=C/c1c(O)n(C2CCCCC2)c(=S)[nH]c1=O)c1ccccc1	-1%	?	?	68%	79µM*	26%
O=C1NC(=S)SC1=Cc1ccc(N(CCCl)CCCl)cc1	.	54%	.	?	32µM*	.

Screening results: PubChem, National Center for Advancing Translational Sciences (NCATS)
